# Test results as given in PubChem BioAssay.
# Values joined by “and” are separate entries in the source; they are usually repeats but may differ in a detail not shown here. Equal entries are not always repeated. Active and inactive are the calls of the source.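 How the source made its calls, unless noted: active means normalized viability below 100% at a tested concentration; inactive means the rest.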
# Columns and labels:
# [1] = test system: Aerobactin synthetase IucA (Klebsiella pneumoniae); assay: IucA aerobactin synthetase inhibitors, biochemical, Tocris library, absorbance (AID 1345561; call rule not given here;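 further: 100% = enzyme without compound and 0% = no enzyme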); settings: purified IucA enzyme assay, absorbance (OD) read-out; stronger effect = lower value;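 tested at 8 µM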
# [2] = sensitizers of A549 cells to miR-34 induction, primary screen, imaging, A549 dox-inducible miR-34, nuclei and caspase counts (AID 1347080;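 active means compounds whose cell count with miR-34 switched on is under 0.7 times the count with it off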); settings: A549 miR-34 inducible, Hoechst nuclei count, 48 h
# [3] = viability rescue of complex I mutant cybrids, primary screen, cell-based, galactose medium, ATP luminescence (AID 1645843;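 active means z-score of at least 1.8 in each of two replicates, scored against plate mean and spread of sample wells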;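 further: positive z means more ATP and so rescue of galactose-driven cybrid death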); settings: complex I mutant cybrid cells, 72 h, stronger effect = higher value
# [4] = inhibitors of Cryptococcus chitosan production, flow cytometry, Cibacron Brilliant Red staining (AID 1347148; call rule not given here;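 further: compound exposure lasted three days at 37 degrees C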); settings: Cryptococcus neoformans chitosan, stronger effect = lower value; at 10 µM unless noted
# [5] = liver-stage malaria parasite growth inhibition, primary screen, cell-based, HepG2, luciferase luminescence, HepG2 viability (AID 624349; in the data active means parasite load remaining mostly below about 12%, no sharp cut-off; inactive means mostly above about 10%;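 further: 100% = mean of DMSO negative control wells on the same plate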); settings: P. berghei liver stage in HepG2, luciferase luminescence, concentration not given here; parasite load remaining: stronger effect = lower value; viability: measured here: HepG2 viability without parasites
# [6] = modifiers of HSF1 nuclear foci, imaging, Selleck Cancer Library (AID 1347162; in the data active means plate-normalised HSF1 focus index below about 0.46); settings: human cells, at 10 µM; SSMD: measured here: HSF1 foci SSMD mean; cell count: measured here: cell number; plate-normalised HSF1 focus index: stronger effect = lower value
# [7] = survival rescue of mitochondrial mutant cells in low glucose, primary screen, MELAS cybrids, Rieske KO mouse fibroblasts, CellTiter-Glo (AID 1508586;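 active means mean z-score across replicates of 1.96 or higher in either the MELAS or the Rieske mutant cell line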;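 further: z relative to plate mean and SD of compound and empty wells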)
# [8] = ovarian cancer cell viability with rucaparib, profiling panel, oncology-focused library, rucaparib conditional (AID 1508598); settings: patient-derived ovarian cancer cells, CellTiter-Glo viability, 144 h, stronger effect = lower value
# [9] = hESC survival regulators, cell-based (AID 493140; call rule not given here;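 further: cells exposed to compounds for four days before counting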); settings: human embryonic stem cell survival screen; stronger effect = higher value
# [10] = stronger effect = lower value, cell number ratio, induced over uninduced
# [11] = measured here: relative caspase fold change +Dox/-Dox
# [12] = measured here: total cells with miR-34 induction, stronger effect = lower value
# [13] = measured here: total cells without miR-34 induction
# [14] = MELAS cybrid survival, CellTiter-Glo 48 h, stronger effect = higher value
# [15] = Rieske KO mouse fibroblast survival, CellTiter-Glo 72 h
smiles,measurement,setting,value
CS/C(N)=C(C#N)/C(C#N)=C(\N)SC,remaining activity,[1],109% (inactive)
same,fold change,[2]; [10],0.85 (inactive)
same,fold change,[2]; [11],1.19
same,cell count,[2]; [12],8330
same,cell count,[2]; [13],9800
same,z-score,[3],-0.595 (inactive)
O=Nc1ccc(O)c2ncccc12,remaining activity,[1],118% (inactive)
same,fold change,[2]; [10],1.09 (inactive)
same,fold change,[2]; [11],1.32
same,cell count,[2]; [12],2920
same,cell count,[2]; [13],2670
same,z-score,[3],-1.02 (inactive)
COC(=O)C1=C(C)NC(C)=C([N+](=O)[O-])[C@H]1c1ccccc1C(F)(F)F,remaining activity,[1],113% (inactive)
same,fold change,[2]; [10],0.834 (inactive)
same,fold change,[2]; [11],1.13
same,cell count,[2]; [12],7130
same,cell count,[2]; [13],8550
same,fold fluorescence,[4],5.36 [at 140.3 µM] (inactive)
same,z-score,[3],-0.645 (inactive)
Nc1[nH]nc2nnc(-c3c(-c4ccccc4)nn4ccccc34)cc12,parasite load remaining,[5],43.4% (inactive)
same,viability,[5],122%
same,remaining activity,[1],115% (inactive)
same,fold change,[2]; [10],1.01 (inactive)
same,fold change,[2]; [11],3.36
same,cell count,[2]; [12],6630
same,cell count,[2]; [13],6550
same,SSMD,[6],2.88
same,cell count,[6],7090
same,plate-normalised HSF1 focus index,[6],1.16 (inactive)
same,z-score,[3],1.04 (inactive)
COc1cc(NC(=O)c2ccccn2)ccc1Cl,remaining activity,[1],122% (inactive)
same,fold change,[2]; [10],1.03 (inactive) and 0.942 (inactive)
same,fold change,[2]; [11],0.59 and 1.55
same,cell count,[2]; [12],7300 and 8170
same,cell count,[2]; [13],7110 and 8670
same,z-score,[7]; [14],0.202 (inactive)
same,z-score,[7]; [15],0.293
same,z-score,[3],1.19 (inactive)
Cc1cc(F)c(Nc2ncnc3cc(OCc4ccccc4)ccc23)cc1O,remaining activity,[1],105% (inactive)
same,fold change,[2]; [10],0.94 (inactive) and 0.947 (inactive)
same,fold change,[2]; [11],0.62 and 2.22
same,cell count,[2]; [12],7080 and 7020
same,cell count,[2]; [13],7530 and 7420
same,z-score,[7]; [14],0.202 (inactive)
same,z-score,[7]; [15],0.0931
same,z-score,[3],1.85 (inactive)
Cc1ccc(-c2csc(NC(=O)c3ccccc3)n2)c(C)c1,remaining activity,[1],101% (inactive)
same,fold change,[2]; [10],0.855 (inactive) and 0.98 (inactive)
same,fold change,[2]; [11],0.603 and 0.953
same,cell count,[2]; [12],6970 and 3650
same,cell count,[2]; [13],8160 and 3730
same,z-score,[7]; [14],-0.247 (inactive)
same,z-score,[7]; [15],0.265
same,viability,"[8]; at 0.000305 µM, OCI-C5x cells, with rucaparib 10 µM, 100% = cells with rucaparib alone",125% (inactive)
same,viability,"[8]; at 0.000305 µM, OCI-C5x cells, without rucaparib",121% (inactive)
same,viability,"[8]; at 0.000305 µM, OCI-P5x cells, with rucaparib 20 µM, 100% = cells with rucaparib alone",102% (inactive)
same,viability,"[8]; at 0.000305 µM, OCI-P5x cells, without rucaparib",106% (inactive)
same,viability,"[8]; at 0.00122 µM, OCI-C5x cells, with rucaparib 10 µM, 100% = cells with rucaparib alone",119% (inactive)
same,viability,"[8]; at 0.00122 µM, OCI-C5x cells, without rucaparib",117% (inactive)
same,viability,"[8]; at 0.00122 µM, OCI-P5x cells, with rucaparib 20 µM, 100% = cells with rucaparib alone",99.9% (active)
same,viability,"[8]; at 0.00122 µM, OCI-P5x cells, without rucaparib",101% (inactive)
same,viability,"[8]; at 0.00488 µM, OCI-C5x cells, with rucaparib 10 µM, 100% = cells with rucaparib alone",132% (inactive)
same,viability,"[8]; at 0.00488 µM, OCI-C5x cells, without rucaparib",125% (inactive)
same,viability,"[8]; at 0.00488 µM, OCI-P5x cells, with rucaparib 20 µM, 100% = cells with rucaparib alone",98.6% (active)
same,viability,"[8]; at 0.00488 µM, OCI-P5x cells, without rucaparib",105% (inactive)
same,viability,"[8]; at 0.0195 µM, OCI-C5x cells, with rucaparib 10 µM, 100% = cells with rucaparib alone",115% (inactive)
same,viability,"[8]; at 0.0195 µM, OCI-C5x cells, without rucaparib",113% (inactive)
same,viability,"[8]; at 0.0195 µM, OCI-P5x cells, with rucaparib 20 µM, 100% = cells with rucaparib alone",102% (inactive)
same,viability,"[8]; at 0.0195 µM, OCI-P5x cells, without rucaparib",98.4% (active)
same,viability,"[8]; at 0.0781 µM, OCI-C5x cells, with rucaparib 10 µM, 100% = cells with rucaparib alone",125% (inactive)
same,viability,"[8]; at 0.0781 µM, OCI-C5x cells, without rucaparib",117% (inactive)
same,viability,"[8]; at 0.0781 µM, OCI-P5x cells, with rucaparib 20 µM, 100% = cells with rucaparib alone",103% (inactive)
same,viability,"[8]; at 0.0781 µM, OCI-P5x cells, without rucaparib",103% (inactive)
same,viability,"[8]; at 0.313 µM, OCI-C5x cells, with rucaparib 10 µM, 100% = cells with rucaparib alone",123% (inactive)
same,viability,"[8]; at 0.313 µM, OCI-C5x cells, without rucaparib",116% (inactive)
same,viability,"[8]; at 0.313 µM, OCI-P5x cells, with rucaparib 20 µM, 100% = cells with rucaparib alone",100% (inactive)
same,viability,"[8]; at 0.313 µM, OCI-P5x cells, without rucaparib",99.4% (active)
same,viability,"[8]; at 1.25 µM, OCI-C5x cells, with rucaparib 10 µM, 100% = cells with rucaparib alone",131% (inactive)
same,viability,"[8]; at 1.25 µM, OCI-C5x cells, without rucaparib",112% (inactive)
same,viability,"[8]; at 1.25 µM, OCI-P5x cells, with rucaparib 20 µM, 100% = cells with rucaparib alone",98.2% (active)
same,viability,"[8]; at 1.25 µM, OCI-P5x cells, without rucaparib",103% (inactive)
same,viability,"[8]; at 5 µM, OCI-C5x cells, with rucaparib 10 µM, 100% = cells with rucaparib alone",155% (inactive)
same,viability,"[8]; at 5 µM, OCI-C5x cells, without rucaparib",115% (inactive)
same,viability,"[8]; at 5 µM, OCI-P5x cells, with rucaparib 20 µM, 100% = cells with rucaparib alone",91.8% (active)
same,viability,"[8]; at 5 µM, OCI-P5x cells, without rucaparib",100% (inactive)
same,z-score,[3],-0.675 (inactive)
CCCC[P+](CCCC)(CCCC)Cc1ccc(NC(=O)[C@@H](Cc2ccc3ccccc3c2)NC(=NC2CCCCC2)NC2CCCCC2)cc1,remaining activity,[1],117% (inactive)
same,fold change,[2]; [10],1.01 (inactive)
same,fold change,[2]; [11],1.13
same,cell count,[2]; [12],2940
same,cell count,[2]; [13],2900
same,z-score,[3],-0.83 (inactive)
CN(CCc1ccc(Cl)c(Cl)c1)CCN1CCCC1,remaining activity,[1],108% (inactive)
same,fold change,[2]; [10],1.01 (inactive)
same,fold change,[2]; [11],0.63
same,cell count,[2]; [12],8830
same,cell count,[2]; [13],8750
same,z-score,[3],-1.06 (inactive)
O=C(N/N=C/c1ccccc1O)c1ccccc1O,remaining activity,[1],106% (inactive)
same,fold change,[2]; [10],0.984 (inactive)
same,fold change,[2]; [11],1.5
same,cell count,[2]; [12],4010
same,cell count,[2]; [13],4070
same,z-score,[3],-0.59 (inactive)
O=C1C(=O)N(Cc2ccc(Cl)c(Cl)c2)c2ccccc21,remaining activity,[1],89.3% (inactive)
same,fold change,[2]; [10],0.946 (inactive) and 0.932 (inactive)
same,fold change,[2]; [11],0.72 and 1.49
same,cell count,[2]; [12],8180 and 7960
same,cell count,[2]; [13],8650 and 8540
same,z-score,[7]; [14],-0.161 (inactive)
same,z-score,[7]; [15],-0.14
same,z-score,[3],-0.685 (inactive)
CCN(CC)CCOC(=O)C1(c2ccc([N+](=O)[O-])cc2)CCCC1,survival,[9],10.9 (inactive)
same,parasite load remaining,[5],105% (inactive)
same,viability,[5],84.2%
same,remaining activity,[1],78.5% (inactive)
same,fold change,[2]; [10],0.929 (inactive) and 1.02 (inactive)
same,fold change,[2]; [11],1.89 and 0.688
same,cell count,[2]; [12],8310 and 8650
same,cell count,[2]; [13],8940 and 8460
same,z-score,[7]; [14],0.368 (inactive)
same,z-score,[7]; [15],-0.484
same,z-score,[3],-1.09 (inactive)
COc1cc2ncnc(Nc3ccc(Cl)cc3F)c2cc1OC,remaining activity,[1],98.6% (inactive)
same,fold change,[2]; [10],0.989 (inactive) and 1 (inactive)
same,fold change,[2]; [11],0.8 and 1.6
same,cell count,[2]; [12],5840 and 6100
same,cell count,[2]; [13],5900 and 6080
same,z-score,[7]; [14],-0.209 (inactive)
same,z-score,[7]; [15],-0.0991
same,z-score,[3],0.365 (inactive)
CC(C)(C)c1cc(C(=O)/C=C/c2ccc(C(=O)O)cc2)cc(C(C)(C)C)c1,remaining activity,[1],108% (inactive)
same,fold change,[2]; [10],1.11 (inactive)
same,fold change,[2]; [11],1.56
same,cell count,[2]; [12],1370
same,cell count,[2]; [13],1240
same,z-score,[3],-0.69 (inactive)
